Test results reported in the supplement of paper PMC10849652.
Targets with a hit are over-represented here; the source holds about 8,800 in all. About 0.5% of all pairs of compound and target were hits.

compound: Cc1ccc(NC(=O)c2ccc(CN3CC[C@H](N(C)C)C3)c(C(F)(F)F)c2)cc1Nc1nccc(-c2cncnc2)n1 [bafetinib]; experiment: log2 fold change, soluble protein after heating vs DMSO (PISA); higher = thermal stabilisation; K562 lysate, 10 uM; active = over 0.2 and 3.5 SD of the protein, either way, in both replicates (recomputed)
Method in brief: (§1)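 Thermal stability, expressed as log-two fold change relative to solvent controls, is given from duplicates. Crude K562 extract in PBS pH 7.4 with 1 mM MgCl2, at 1 mg/mL protein, was treated with 10 μM compound for 30 min and heated in aliquots for 3 min across 48°C-58°C. After pooling, adjustment to 0.5% NP-40 at 4°C and centrifugation at 21,000xg for 90 min, supernatant protein was measured by TMTpro 16plex LC-MS/MS with channel sums equalised.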

UniProt Q7Z7K6, sequence (Q7Z7K6 whole entry, looked up): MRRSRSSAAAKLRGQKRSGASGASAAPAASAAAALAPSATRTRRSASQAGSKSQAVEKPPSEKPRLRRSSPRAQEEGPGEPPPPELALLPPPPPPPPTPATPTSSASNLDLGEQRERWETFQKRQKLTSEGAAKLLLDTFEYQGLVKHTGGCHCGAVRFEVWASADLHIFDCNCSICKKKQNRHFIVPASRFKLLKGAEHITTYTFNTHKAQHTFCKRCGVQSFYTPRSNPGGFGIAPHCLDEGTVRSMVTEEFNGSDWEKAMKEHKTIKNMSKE
UniProt Q9NZM4, sequence (Q9NZM4 whole entry, looked up): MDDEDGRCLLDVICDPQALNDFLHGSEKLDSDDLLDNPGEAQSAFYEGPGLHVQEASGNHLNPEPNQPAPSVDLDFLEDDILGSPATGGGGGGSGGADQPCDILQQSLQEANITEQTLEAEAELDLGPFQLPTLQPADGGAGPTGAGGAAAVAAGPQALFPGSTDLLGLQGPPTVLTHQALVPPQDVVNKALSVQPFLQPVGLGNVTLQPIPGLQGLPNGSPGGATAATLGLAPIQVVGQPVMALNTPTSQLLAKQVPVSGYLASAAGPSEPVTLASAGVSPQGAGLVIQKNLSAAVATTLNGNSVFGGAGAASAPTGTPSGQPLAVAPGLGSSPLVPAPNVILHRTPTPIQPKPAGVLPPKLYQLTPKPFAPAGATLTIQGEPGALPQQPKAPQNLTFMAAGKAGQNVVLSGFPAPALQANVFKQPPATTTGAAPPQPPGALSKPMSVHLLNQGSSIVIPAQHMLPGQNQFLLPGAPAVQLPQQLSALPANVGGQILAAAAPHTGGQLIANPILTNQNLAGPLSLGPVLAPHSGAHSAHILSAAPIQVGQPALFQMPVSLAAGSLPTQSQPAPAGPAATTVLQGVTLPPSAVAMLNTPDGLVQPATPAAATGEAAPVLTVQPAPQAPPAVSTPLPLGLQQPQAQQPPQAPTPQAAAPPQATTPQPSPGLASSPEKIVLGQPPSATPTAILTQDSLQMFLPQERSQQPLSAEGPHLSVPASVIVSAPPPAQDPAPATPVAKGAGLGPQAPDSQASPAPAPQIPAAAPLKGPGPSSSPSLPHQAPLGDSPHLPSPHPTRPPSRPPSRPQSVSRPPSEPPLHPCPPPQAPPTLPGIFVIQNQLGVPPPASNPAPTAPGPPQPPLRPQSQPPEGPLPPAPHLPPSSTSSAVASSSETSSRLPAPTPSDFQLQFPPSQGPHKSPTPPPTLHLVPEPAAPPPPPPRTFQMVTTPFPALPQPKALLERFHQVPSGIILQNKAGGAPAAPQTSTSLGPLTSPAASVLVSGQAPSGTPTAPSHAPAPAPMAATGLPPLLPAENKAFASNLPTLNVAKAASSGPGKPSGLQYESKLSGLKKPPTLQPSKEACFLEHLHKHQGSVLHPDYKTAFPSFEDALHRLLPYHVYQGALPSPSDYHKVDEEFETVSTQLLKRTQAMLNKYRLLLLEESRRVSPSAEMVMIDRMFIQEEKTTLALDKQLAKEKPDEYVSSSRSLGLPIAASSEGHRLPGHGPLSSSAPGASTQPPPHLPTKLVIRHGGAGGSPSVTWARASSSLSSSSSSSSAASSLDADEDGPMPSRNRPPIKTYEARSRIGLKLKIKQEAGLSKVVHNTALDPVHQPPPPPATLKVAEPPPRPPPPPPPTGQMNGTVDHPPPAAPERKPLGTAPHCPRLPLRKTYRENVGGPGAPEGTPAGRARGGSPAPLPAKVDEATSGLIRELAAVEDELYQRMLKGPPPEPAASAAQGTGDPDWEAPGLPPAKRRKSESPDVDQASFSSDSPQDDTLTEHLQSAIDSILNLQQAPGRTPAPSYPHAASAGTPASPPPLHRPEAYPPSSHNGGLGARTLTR
UniProt Q9BUK0, sequence (Q9BUK0 whole entry, looked up): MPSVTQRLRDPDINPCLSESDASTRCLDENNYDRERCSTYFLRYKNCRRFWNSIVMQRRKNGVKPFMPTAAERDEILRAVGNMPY
UniProt Q6TDU7, sequence (Q6TDU7 whole entry, looked up): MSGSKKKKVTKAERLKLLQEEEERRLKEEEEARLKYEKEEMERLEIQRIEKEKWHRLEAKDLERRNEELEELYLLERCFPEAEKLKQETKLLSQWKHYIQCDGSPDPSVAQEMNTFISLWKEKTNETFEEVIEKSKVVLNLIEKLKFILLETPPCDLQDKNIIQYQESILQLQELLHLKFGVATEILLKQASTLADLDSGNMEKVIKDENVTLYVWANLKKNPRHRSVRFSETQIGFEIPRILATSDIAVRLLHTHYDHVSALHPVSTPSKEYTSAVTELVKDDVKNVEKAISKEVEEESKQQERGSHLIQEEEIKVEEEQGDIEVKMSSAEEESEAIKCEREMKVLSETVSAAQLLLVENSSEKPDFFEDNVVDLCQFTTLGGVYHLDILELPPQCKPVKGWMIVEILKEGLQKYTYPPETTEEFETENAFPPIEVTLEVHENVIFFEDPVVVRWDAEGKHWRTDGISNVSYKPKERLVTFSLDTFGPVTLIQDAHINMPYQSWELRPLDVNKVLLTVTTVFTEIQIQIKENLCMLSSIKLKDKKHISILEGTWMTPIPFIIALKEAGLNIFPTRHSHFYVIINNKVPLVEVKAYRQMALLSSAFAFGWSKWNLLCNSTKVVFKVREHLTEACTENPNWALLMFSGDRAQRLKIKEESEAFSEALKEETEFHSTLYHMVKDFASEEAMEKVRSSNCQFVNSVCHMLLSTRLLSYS
UniProt Q13554, sequence (Q13554 whole entry, looked up): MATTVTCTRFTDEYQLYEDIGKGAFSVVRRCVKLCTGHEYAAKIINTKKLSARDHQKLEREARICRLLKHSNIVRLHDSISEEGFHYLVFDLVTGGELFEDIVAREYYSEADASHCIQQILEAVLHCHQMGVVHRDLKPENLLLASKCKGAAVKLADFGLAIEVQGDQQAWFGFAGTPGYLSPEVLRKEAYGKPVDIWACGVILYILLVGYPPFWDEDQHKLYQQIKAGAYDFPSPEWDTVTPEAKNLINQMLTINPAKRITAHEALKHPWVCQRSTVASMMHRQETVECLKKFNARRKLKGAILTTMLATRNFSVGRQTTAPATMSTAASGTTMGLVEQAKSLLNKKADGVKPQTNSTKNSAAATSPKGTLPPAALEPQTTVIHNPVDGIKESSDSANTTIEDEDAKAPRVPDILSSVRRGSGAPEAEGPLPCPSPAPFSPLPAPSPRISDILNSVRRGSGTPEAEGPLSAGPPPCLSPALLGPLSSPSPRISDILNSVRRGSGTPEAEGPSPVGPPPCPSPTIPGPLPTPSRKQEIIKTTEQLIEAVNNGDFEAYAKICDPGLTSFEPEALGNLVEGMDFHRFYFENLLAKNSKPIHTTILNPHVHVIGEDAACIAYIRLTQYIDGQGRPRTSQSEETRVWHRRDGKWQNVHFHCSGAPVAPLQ
UniProt Q53HL2, sequence (Q53HL2 whole entry, looked up): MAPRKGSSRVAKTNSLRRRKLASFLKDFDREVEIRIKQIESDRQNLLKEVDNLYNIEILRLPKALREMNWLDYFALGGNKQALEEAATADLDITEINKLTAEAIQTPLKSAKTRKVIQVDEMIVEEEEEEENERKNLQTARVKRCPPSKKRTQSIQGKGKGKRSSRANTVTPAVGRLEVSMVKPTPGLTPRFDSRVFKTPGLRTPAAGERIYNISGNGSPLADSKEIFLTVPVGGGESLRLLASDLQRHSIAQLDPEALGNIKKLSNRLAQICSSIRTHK
UniProt Q00536, sequence (Q00536 whole entry, looked up): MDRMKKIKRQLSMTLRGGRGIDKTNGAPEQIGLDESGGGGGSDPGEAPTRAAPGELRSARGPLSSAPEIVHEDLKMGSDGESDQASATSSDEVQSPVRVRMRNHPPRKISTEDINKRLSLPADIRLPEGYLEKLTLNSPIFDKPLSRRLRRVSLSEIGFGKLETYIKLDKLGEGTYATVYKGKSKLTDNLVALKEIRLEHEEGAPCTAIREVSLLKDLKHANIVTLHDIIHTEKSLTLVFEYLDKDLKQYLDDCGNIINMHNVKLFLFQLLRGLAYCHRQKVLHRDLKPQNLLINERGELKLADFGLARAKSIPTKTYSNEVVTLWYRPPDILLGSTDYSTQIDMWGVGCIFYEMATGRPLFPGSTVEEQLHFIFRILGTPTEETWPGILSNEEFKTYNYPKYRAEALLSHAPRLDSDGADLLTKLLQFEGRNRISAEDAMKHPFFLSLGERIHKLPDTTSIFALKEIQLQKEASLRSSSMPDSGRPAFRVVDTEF
UniProt O95260, sequence (O95260 whole entry, looked up): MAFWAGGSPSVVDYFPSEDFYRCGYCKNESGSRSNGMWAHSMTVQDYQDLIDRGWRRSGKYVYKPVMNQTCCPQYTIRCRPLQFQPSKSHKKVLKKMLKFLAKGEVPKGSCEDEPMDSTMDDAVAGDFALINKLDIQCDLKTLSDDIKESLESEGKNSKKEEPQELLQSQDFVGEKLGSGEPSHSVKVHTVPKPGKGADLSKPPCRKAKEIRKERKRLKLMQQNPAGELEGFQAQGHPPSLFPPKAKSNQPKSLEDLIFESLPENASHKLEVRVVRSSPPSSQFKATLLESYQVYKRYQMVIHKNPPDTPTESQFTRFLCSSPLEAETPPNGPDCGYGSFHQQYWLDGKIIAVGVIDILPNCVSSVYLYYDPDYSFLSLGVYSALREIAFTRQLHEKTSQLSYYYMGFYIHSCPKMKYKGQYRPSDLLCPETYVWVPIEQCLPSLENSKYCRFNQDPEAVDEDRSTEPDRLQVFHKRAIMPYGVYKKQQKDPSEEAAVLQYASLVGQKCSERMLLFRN
UniProt Q9BYV8, sequence (Q9BYV8 whole entry, looked up): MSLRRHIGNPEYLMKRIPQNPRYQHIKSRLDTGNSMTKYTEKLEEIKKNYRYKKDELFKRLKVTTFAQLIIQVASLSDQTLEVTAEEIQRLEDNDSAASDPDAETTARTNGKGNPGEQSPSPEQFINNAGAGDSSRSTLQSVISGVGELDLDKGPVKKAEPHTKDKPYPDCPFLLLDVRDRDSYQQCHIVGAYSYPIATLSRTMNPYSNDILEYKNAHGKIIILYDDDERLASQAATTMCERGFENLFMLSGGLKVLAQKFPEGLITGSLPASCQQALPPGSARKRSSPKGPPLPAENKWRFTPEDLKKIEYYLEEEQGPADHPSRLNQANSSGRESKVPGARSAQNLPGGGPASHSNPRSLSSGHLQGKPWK

log2 fold change, inactive:
C3AR1 (UniProt Q16581) 0.111, CCND3 (UniProt P30281) 0.003, CASP7 isoform 3 (UniProt P55210) -0.054, CDK11A (UniProt Q9UQ88) -0.033, CDCA8 (UniProt Q53HL2) -0.217, ATG4D (UniProt Q86TL0) -0.056, CAMK2B (UniProt Q13554) 0.003, B3GALT6 (UniProt Q96L58) -0.066, CASC1 (UniProt Q6TDU7) 0.953, CEP128 (UniProt Q6ZU80) -0.043, CEP57L1 (UniProt Q8IYX8) -0.184, C6orf120 (UniProt Q7Z4R8) 0.045, CCP110 (UniProt O43303) -0.053, CENPV (UniProt Q7Z7K6) -0.163, CARHSP1 (UniProt H3BNU9) 0, CEP41 (UniProt Q9BYV8) -0.067, ATPSCKMT (UniProt Q6P4H8) -0.034, CDK16 isoform 2 (UniProt Q00536) -0.007, CEP295 isoform 3 (UniProt Q9C0D2) 0.031, CAPNS1 (UniProt U3KPR7) -0.194, ATE1 (UniProt O95260) -0.039, CHCHD7 isoform 4 (UniProt Q9BUK0) -0.001, BRD3 (UniProt Q15059) -0.016, BICRA (UniProt Q9NZM4) 0.078, C8orf88 (UniProt P0DMB2) -0.016, C16orf70 (UniProt Q9BSU1) -0.045, CCDC130 (UniProt P13994) -0.119

compound: Cc1cccc(CC(=O)N2CCc3c2ccc(-c2cn(C)c4ncnc(N)c24)c3F)n1; experiment: as above
Method in brief: as §1

log2 fold change, inactive:
C3AR1 (UniProt Q16581) 0.099, CCND3 (UniProt P30281) 0.096, CDKL5 (UniProt O76039) -0.073, CDK11A (UniProt Q9UQ88) -0.093, CDCA8 (UniProt Q53HL2) -0.128, CAMK2B (UniProt Q13554) 0.055, CASC1 (UniProt Q6TDU7) 0.095, CEP128 (UniProt Q6ZU80) 0.297, CEP57L1 (UniProt Q8IYX8) 0.073, BAHCC1 (UniProt Q9P281) 0.234, C6orf120 (UniProt Q7Z4R8) -0.169, CENPV (UniProt Q7Z7K6) -0.36, CARHSP1 (UniProt H3BNU9) 0.341, CEP41 (UniProt Q9BYV8) 0.007, CDK16 isoform 2 (UniProt Q00536) -0.05, CEP295 isoform 3 (UniProt Q9C0D2) 0.072, ATE1 (UniProt O95260) 0.009, CHCHD7 isoform 4 (UniProt Q9BUK0) 0.187, BRD3 (UniProt Q15059) 0.154, BICRA (UniProt Q9NZM4) 0.133, C8orf88 (UniProt P0DMB2) -0.095, CAD (UniProt H7BZB3) 0.057, BMT2 (UniProt Q1RMZ1) -0.056
